Consider five compounds from PubChem BioAssay (EPA / NIEHS).

Assay [1] in a line: ATG_TCF_b_cat_CIS: Attagene CIS-FACTORIAL HepG2 Assay for human T-Cell-Factor with beta-catenin (TCF/b-cat) (AID 2282965; active means hit-call score of the fitted dose curve at least 0.9, where 1 is the maximum; inactive means score below 0.9). Particulars: HepG2 TCF/beta-catenin cis-reporter transcription, actives raise or lower the signal. The gist of the method:
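Endogenous transcription factor activity is captured through cis-promoter reporter constructs transiently introduced into human HepG2 liver cells. Induced reporter mRNA is measured after 24 h and fitted bidirectionally relative to DMSO.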

The nature of assay [2]: ATG_TAL_CIS: Attagene CIS-FACTORIAL HepG2 Assay for human TAL Basal Promoter (AID 2282966; active means hit-call score of the fitted dose curve at least 0.9, where 1 is the maximum; inactive means score below 0.9;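 further: background control endpoint measuring basal TAL promoter reporter mRNA not a specific factor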). Particulars: HepG2 Attagene cis-factorial TAL promoter reporter; actives raise or lower the signal. The gist of the method:
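Endogenous transcription-factor activity is sensed in HepG2 cells through transfected cis-promoter reporter constructs. After 24 h dosing, reporter transcripts are quantified by RT-PCR and capillary electrophoresis. Gain or loss of signal is fitted relative to DMSO.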

Assay [3] is described as follows: ATG_TGFb_CIS: Attagene CIS-FACTORIAL HepG2 Assay for human Transforming Growth Factor (TGF) (AID 2282967; active means hit-call score of the fitted dose curve at least 0.9, where 1 is the maximum; inactive means score below 0.9). The note with it: HepG2 Attagene CIS TGFb reporter, mRNA transcription; actives raise or lower the signal. The gist of the method:
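HepG2 cells transiently transfected with cis-promoter-driven multiple reporter units measure endogenous TF activity; reporter mRNA quantified at 24 h by RT-PCR, FAM labeling, HpaI digestion and capillary electrophoresis. Bidirectional fit vs DMSO.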

The nature of assay [4]: ATG_VDRE_CIS: Attagene CIS-FACTORIAL HepG2 Assay for human Vitamin D Receptor Element (VDRE) (AID 2282968; active means hit-call score of the fitted dose curve at least 0.9, where 1 is the maximum; inactive means score below 0.9). The note with it: HepG2 VDRE cis-reporter transcription, actives raise or lower the signal. The gist of the method: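 Measures endogenous factor activity through cis-element-driven reporter transcripts in transiently transfected HepG2. Cells are treated 24 h; reporter mRNA is quantified by RT-PCR and capillary electrophoresis; fitting is bidirectional.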

Assay [5] has as its target Estrogen receptor (Homo sapiens) (UniProt P03372). Description: ATG_ERa_TRANS: Attagene TRANS-FACTORIAL HepG2 Assay for human Estrogen Receptor alpha (ERa) (AID 2282970). The note with it: HepG2 Attagene TRANS ERa GAL4 reporter, mRNA. The gist of the method: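 Transfected HepG2 cells carrying GAL4-UAS-driven reporter units were dosed for 24 hours. Total RNA was reverse-transcribed, reporter sequences PCR-amplified, FAM-labelled, HpaI-digested and resolved by capillary electrophoresis. Increases over DMSO control defined activity.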

The target of assay [6] is Steroid hormone receptor ERR1 (Homo sapiens) (UniProt P11474). Briefly: ATG_ERRa_TRANS: Attagene TRANS-FACTORIAL HepG2 Assay for human Estrogen-Related Receptor alpha (ERRa) (AID 2282971). Particulars: HepG2 Attagene TRANS reporter, ERRa transactivation. The gist of the method:
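HepG2 cells were transiently transfected with multiple GAL4-UAS reporter units, then dosed with compound for 24 h. Total RNA was reverse-transcribed, reporter cDNA PCR-amplified and fluorescently labelled, and fragments resolved by capillary electrophoresis; induction was compared with DMSO.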

The target in assay [7] is X-box-binding protein 1 (Homo sapiens) (UniProt P17861). Description: ATG_Xbp1_CIS: Attagene CIS-FACTORIAL HepG2 Assay for human X-box Binding Protein 1 (XBP1) (AID 2282972; active means hit-call score of the fitted dose curve at least 0.9, where 1 is the maximum; inactive means score below 0.9). Particulars: HepG2 XBP1 cis-element reporter, Attagene multiplex; actives raise or lower the signal. The gist of the method: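 Changes in reporter transcript abundance, read by RT-PCR and capillary electrophoresis, reflect endogenous transcription factor activity. Transfected HepG2 cells received compound for 24 hours; DMSO defined baseline for bidirectional analysis.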

Assay [8] can be described thus: ATG_GAL4_TRANS: Attagene TRANS-FACTORIAL HepG2 Assay for GAL4 (Internal Marker) (AID 2282976). Particulars: HepG2 Attagene TRANS GAL4 internal marker reporter. The gist of the method:
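Fluorescence from capillary electrophoresis of labelled RT-PCR products quantifies reporter mRNA induction after 24 h dosing of HepG2 cells carrying transfected GAL4-UAS reporter transcription units. Vehicle DMSO serves as baseline.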

The target of assay [9] is Estrogen-related receptor gamma (Homo sapiens) (UniProt P62508). Briefly: ATG_ERRg_TRANS: Attagene TRANS-FACTORIAL HepG2 Assay for human Estrogen-Related Receptor gamma (ERRg) (AID 2282977).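 Further: hits increase reporter signal over DMSO so potencies reflect activators.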 Particulars: HepG2 Attagene TRANS reporter, ERRg transactivation. The gist of the method:
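Exogenous NR-Gal4 chimera activity was assessed in HepG2 cells bearing transfected GAL4-UAS reporters. After 24 h dosing, total RNA underwent RT-PCR, fluorescent primer extension and HpaI digestion before capillary electrophoresis, with gain of signal scored against DMSO.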

In assay [10] the target is Glucocorticoid receptor (Homo sapiens) (UniProt P04150). Briefly: ATG_GR_TRANS: Attagene TRANS-FACTORIAL HepG2 Assay for human Glucocorticoid Receptor (GR) (AID 2282978).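 Further: activators score as hits since higher reporter transcript over DMSO is fitted.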 The note with it: HepG2 Attagene TRANS GR reporter, mRNA transcription. The gist of the method:
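Transient MRTU transfection of HepG2 (GAL4-UAS reporters, exogenous NR-GAL4 chimeras), 24 h dosing. Readout: reporter transcript via RT-PCR + capillary electrophoresis fluorescence. Positive direction vs DMSO baseline.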

The target of assay [11] is Oxysterols receptor LXR-beta (Homo sapiens) (UniProt P55055). Briefly: ATG_LXRb_TRANS: Attagene TRANS-FACTORIAL HepG2 Assay for human Liver X Receptor beta (LXRb) (AID 2282981). Particulars: HepG2 Attagene TRANS GAL4-LXRb reporter, mRNA. The gist of the method:
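After 24 h of chemical treatment, transfected HepG2 cells yield total RNA; reporter cDNA is PCR-amplified, FAM-labelled, HpaI-cut and run on capillary electrophoresis. Signal reflects chimeric LXRb-Gal4 activity on GAL4-UAS reporters.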

Assay [12] can be described thus: ATG_M_06_TRANS: Attagene TRANS-FACTORIAL HepG2 Assay for M06 Transcription Factor (Internal Marker) (AID 2282983). Particulars: HepG2 Attagene TRANS M06 internal marker reporter. The gist of the method: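 Human liver HepG2 cells bearing transiently transfected chimeric NR-GAL4 reporter units were treated with chemicals for 24 h. Total RNA was reverse-transcribed, reporter sequences amplified and labelled, then quantified by capillary electrophoresis. Activity was fitted upward relative to DMSO.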

The target of assay [13] is Androgen receptor (Homo sapiens) (UniProt P10275). Description: ATG_AR_TRANS: Attagene TRANS-FACTORIAL HepG2 Assay for human Androgen Receptor (AR) (AID 2282973). Particulars: HepG2 Attagene TRANS-FACTORIAL AR reporter transcription. The gist of the method:
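Transfected HepG2, 24 h treatment, chimeric NR-Gal4 driving GAL4-UAS reporters. mRNA induction by RT-PCR/capillary electrophoresis fluorescence; DMSO as negative control and baseline.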

For assay [14], the target named is Bile acid receptor (Homo sapiens) (UniProt Q96RI1). Description: ATG_FXR_TRANS: Attagene TRANS-FACTORIAL HepG2 Assay for Farnesoid X Receptor (FXR) (AID 2282979).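 Further: hits raise reporter mRNA above DMSO so AC50 marks FXR activation.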 The note with it: HepG2 Attagene TRANS FXR-GAL4 reporter transcription. The gist of the method:
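Chimeric FXR-GAL4 activity in transiently transfected human HepG2 liver cells is scored as induction of reporter mRNA after 24 h of dosing. Detection uses RT-PCR with fluorescent labelling and capillary electrophoresis, with DMSO serving as baseline.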

Assay [15] can be described thus: ATG_M_32_TRANS: Attagene TRANS-FACTORIAL HepG2 Assay for M32 Transcription Factor (Internal Marker) (AID 2282984).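 Further: transcript level of a background control reporter unit measured by RT-PCR and capillary electrophoresis.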 The note with it: HepG2 Attagene TRANS M32 internal marker reporter. The gist of the method: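 Cell-based TRANS-format assay in HepG2: exogenous chimeric GAL4 reporter units transiently expressed, compounds applied 24 h. Reporter mRNA detected by RT-PCR plus capillary electrophoresis; this readout is an internal background marker.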

In assay [16] the target is Nuclear receptor subfamily 1 group I member 3 (Homo sapiens) (UniProt Q14994). Briefly: ATG_CAR_TRANS: Attagene TRANS-FACTORIAL HepG2 Assay for human Constitutive Androstane Receptor (CAR) (AID 2282969).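 Further: activators raise reporter mRNA above DMSO so AC50 marks induction.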 Particulars: HepG2 Attagene TRANS-FACTORIAL CAR reporter. The gist of the method: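 Signal is reporter mRNA induction relative to DMSO, measured 24 h after dosing by RT-PCR with fluorescent primer extension and capillary electrophoresis. Human HepG2 liver cells carried transiently transfected chimeric NR-Gal4/GAL4-UAS reporter constructs.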

Assay [17] concerns the target Hepatocyte nuclear factor 4-alpha (Homo sapiens) (UniProt P41235). Briefly: ATG_HNF4a_TRANS: Attagene TRANS-FACTORIAL HepG2 Assay for human Hepatocyte Nuclear Factor 4 alpha (HNF4a) (AID 2282982). Particulars: HepG2 HNF4a transactivation reporter, mRNA readout. The gist of the method: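 Multiplexed reporter assay: transfected HepG2, 24 h exposure, total RNA → oligo(dT) RT → PCR → 6-FAM extension → HpaI digest → CE fluorescence. DMSO = negative control.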

For assay [18], the target named is Nuclear receptor subfamily 4 group A member 2 (Homo sapiens) (UniProt P43354). Description: ATG_NURR1_TRANS: Attagene TRANS-FACTORIAL HepG2 Assay for human Nuclear Receptor Related Protein 1 (NURR1) (AID 2282985). The note with it: HepG2 Attagene TRANS reporter, mRNA readout. The gist of the method: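 Measures transcriptional activation by an exogenous NR-Gal4 chimera in transfected HepG2 liver cells. After 24 h, reporter RNA is reverse-transcribed, amplified and resolved by capillary electrophoresis; DMSO defines baseline.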

Records with an inconclusive call do not appear. Activity calls are given as the source filed them. How the source made its calls, unless noted: active means hit-call score of the fitted dose curve at least 0.9, where 1 is the maximum; inconclusive means response in the unintended direction; inactive means score below 0.9.

Chain of Estrogen-related receptor gamma (Homo sapiens) (P62508 whole entry, looked up, the tested form may be a part): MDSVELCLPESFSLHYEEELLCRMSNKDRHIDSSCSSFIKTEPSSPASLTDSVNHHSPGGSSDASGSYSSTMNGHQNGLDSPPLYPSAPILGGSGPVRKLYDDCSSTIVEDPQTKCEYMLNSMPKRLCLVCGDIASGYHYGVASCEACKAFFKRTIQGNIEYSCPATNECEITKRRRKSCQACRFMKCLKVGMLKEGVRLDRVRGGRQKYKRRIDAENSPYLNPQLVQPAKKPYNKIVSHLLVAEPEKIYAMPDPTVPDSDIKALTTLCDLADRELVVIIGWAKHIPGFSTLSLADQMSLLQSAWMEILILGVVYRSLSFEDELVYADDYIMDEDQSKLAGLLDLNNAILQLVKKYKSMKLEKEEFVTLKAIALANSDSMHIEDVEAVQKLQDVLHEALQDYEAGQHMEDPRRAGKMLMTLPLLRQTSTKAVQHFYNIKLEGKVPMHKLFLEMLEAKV
Chain of Estrogen receptor (Homo sapiens) (P03372 whole entry, looked up, the tested form may be a part): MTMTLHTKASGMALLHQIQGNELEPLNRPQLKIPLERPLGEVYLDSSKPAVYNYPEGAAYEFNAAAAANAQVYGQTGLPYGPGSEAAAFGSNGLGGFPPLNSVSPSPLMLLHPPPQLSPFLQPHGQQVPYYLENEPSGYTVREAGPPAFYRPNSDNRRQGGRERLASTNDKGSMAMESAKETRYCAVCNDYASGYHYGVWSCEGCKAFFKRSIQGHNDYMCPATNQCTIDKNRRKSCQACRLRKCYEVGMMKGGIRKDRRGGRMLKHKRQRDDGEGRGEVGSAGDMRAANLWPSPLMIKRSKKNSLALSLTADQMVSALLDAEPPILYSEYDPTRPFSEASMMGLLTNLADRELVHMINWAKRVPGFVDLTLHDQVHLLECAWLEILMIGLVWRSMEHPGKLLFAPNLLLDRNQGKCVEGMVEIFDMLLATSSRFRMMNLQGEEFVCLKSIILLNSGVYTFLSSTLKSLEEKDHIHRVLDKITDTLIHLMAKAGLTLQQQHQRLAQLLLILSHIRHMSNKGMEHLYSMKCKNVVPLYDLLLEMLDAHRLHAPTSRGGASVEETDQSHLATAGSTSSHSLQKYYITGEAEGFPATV
Chain of X-box-binding protein 1 (Homo sapiens) (P17861 whole entry, looked up): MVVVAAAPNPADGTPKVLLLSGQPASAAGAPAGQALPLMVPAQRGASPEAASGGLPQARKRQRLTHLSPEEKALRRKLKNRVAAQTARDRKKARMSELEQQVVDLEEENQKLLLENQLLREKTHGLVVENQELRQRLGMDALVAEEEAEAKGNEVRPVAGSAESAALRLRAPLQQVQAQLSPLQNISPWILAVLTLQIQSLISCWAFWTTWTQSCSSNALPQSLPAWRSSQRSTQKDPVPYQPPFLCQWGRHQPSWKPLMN
Chain of Glucocorticoid receptor (Homo sapiens) (P04150 whole entry, looked up, the tested form may be a part): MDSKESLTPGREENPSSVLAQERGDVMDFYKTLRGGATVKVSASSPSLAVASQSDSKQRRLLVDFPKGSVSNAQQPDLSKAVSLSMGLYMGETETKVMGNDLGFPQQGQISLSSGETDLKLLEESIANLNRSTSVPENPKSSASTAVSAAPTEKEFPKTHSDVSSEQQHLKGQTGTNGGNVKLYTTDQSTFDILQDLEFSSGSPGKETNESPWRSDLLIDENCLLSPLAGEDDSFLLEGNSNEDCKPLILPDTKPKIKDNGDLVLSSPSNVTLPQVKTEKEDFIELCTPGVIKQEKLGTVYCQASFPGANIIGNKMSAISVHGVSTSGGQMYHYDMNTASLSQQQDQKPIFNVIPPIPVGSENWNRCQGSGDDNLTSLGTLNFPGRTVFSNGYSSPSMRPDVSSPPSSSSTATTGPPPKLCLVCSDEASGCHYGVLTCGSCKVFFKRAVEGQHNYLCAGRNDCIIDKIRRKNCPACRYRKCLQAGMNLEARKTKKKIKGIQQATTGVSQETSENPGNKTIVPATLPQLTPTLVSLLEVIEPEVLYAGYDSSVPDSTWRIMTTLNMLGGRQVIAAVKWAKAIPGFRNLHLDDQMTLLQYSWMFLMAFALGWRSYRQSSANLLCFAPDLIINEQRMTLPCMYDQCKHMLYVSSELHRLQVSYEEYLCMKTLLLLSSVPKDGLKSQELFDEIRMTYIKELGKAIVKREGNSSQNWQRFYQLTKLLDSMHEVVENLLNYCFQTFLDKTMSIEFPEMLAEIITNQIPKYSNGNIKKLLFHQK
Chain of Bile acid receptor (Homo sapiens) (Q96RI1 whole entry, looked up, the tested form may be a part): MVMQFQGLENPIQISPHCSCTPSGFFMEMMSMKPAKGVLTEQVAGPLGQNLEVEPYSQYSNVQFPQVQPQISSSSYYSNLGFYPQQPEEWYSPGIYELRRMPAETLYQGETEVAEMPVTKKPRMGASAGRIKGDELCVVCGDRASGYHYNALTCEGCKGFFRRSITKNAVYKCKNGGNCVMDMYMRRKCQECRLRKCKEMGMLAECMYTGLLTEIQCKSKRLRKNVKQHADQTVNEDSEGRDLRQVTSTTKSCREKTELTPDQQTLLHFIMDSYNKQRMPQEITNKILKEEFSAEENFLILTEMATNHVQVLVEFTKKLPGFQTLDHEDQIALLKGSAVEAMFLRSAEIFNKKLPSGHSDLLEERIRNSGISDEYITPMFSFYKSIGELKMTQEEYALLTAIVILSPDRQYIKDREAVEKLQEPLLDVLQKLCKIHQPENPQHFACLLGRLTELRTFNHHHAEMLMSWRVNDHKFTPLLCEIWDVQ
Chain of Nuclear receptor subfamily 4 group A member 2 (Homo sapiens) (P43354 whole entry, looked up, the tested form may be a part): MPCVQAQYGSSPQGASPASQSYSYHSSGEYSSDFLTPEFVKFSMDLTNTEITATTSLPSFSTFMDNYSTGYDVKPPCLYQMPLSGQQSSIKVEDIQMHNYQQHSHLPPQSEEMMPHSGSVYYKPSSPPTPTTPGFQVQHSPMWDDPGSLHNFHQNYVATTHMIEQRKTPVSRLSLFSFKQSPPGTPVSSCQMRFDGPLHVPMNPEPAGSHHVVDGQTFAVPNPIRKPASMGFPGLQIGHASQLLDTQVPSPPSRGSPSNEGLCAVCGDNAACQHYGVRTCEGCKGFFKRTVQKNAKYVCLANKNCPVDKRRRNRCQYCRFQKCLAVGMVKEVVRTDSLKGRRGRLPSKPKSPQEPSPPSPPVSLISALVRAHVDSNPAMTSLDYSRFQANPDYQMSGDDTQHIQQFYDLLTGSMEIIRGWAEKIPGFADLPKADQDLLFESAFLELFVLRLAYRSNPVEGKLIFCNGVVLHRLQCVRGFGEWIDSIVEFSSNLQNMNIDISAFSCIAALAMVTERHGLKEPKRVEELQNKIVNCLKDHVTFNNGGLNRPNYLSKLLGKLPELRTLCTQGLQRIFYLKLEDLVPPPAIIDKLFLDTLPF
Chain of Androgen receptor (Homo sapiens) (P10275 whole entry, looked up, the tested form may be a part): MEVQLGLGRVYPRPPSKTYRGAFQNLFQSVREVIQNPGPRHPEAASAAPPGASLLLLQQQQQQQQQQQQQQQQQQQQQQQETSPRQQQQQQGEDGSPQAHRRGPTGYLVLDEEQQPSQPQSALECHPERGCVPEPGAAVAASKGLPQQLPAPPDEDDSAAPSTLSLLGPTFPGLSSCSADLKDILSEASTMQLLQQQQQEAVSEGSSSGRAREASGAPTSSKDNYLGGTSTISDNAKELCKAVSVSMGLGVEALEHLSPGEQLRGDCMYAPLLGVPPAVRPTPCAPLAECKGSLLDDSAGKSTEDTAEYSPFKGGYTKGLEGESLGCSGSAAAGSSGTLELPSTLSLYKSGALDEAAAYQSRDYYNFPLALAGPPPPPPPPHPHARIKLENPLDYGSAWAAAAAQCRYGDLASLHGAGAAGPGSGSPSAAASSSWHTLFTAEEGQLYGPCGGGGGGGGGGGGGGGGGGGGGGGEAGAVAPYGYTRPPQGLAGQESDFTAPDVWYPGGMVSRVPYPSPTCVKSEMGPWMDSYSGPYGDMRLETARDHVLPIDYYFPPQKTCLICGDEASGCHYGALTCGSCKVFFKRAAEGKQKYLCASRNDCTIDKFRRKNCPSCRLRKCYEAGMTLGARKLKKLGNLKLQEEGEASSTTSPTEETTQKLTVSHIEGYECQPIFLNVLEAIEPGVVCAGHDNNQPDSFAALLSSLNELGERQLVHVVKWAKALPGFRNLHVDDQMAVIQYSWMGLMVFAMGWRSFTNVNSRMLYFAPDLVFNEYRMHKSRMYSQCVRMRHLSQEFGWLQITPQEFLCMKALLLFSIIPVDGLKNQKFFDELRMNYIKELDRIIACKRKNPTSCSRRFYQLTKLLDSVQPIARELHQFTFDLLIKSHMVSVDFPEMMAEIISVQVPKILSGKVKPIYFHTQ
Chain of Hepatocyte nuclear factor 4-alpha (Homo sapiens) (P41235 whole entry, looked up): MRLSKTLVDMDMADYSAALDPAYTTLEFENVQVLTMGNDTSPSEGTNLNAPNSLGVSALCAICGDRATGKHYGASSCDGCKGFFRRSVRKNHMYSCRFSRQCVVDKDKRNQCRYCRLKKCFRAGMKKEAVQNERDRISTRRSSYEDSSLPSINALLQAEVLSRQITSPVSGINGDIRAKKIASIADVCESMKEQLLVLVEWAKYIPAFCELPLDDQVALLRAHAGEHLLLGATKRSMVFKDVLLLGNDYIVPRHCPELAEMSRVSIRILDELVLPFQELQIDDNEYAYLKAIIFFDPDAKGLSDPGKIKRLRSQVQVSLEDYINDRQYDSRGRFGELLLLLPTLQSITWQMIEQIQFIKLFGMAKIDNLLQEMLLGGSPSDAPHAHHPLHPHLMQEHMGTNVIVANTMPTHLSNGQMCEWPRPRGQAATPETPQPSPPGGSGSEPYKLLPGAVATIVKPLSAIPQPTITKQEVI
Chain of Steroid hormone receptor ERR1 (Homo sapiens) (P11474 whole entry, looked up, the tested form may be a part): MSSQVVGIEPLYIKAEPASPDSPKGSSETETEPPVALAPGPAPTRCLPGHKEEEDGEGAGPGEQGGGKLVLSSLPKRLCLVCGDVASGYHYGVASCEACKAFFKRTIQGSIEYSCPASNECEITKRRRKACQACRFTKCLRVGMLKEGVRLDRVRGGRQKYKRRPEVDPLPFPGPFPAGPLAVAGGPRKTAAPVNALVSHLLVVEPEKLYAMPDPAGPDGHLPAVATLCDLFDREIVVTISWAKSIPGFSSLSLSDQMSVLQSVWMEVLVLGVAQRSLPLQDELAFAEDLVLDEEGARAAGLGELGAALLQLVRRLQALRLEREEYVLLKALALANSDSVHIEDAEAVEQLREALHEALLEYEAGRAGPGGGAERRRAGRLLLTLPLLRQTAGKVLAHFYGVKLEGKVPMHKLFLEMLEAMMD

With `CCOC(=O)c1ccccc1C(=O)OCC`, the compound was classed as inactive in assay [1], in [2], in assay [3], in assay [4], in [5] and in [6]. Besides, the compound was called inactive in assay [7], in assay [8], in assay [9], in assay [10], in [11] and in assay [12].
For `OCC(F)(F)OC(F)(F)C(F)(F)OC(F)(F)CO`, the outcome in [1], in [2], in assay [3], in assay [4], in assay [7] and in [13] was inactive. For the same compound, the call in assay [10], in [14], in assay [12] and in assay [15] was inactive. In assay [5], the concentration at half-maximal activity (AC50) was 9.78 µM (active).
As for `CCOP(=S)(OCC)SCSc1ccc(Cl)cc1`, the call in [1], in assay [2], in [3], in assay [16], in assay [7] and in assay [14] was inactive. In addition, the result in assay [11], in assay [17], in assay [15] and in [18] was inactive. Besides, the AC50 in [4] is 5.83 µM (active); in assay [5] it was 3.48 µM (active).
As to `N#Cc1c(-c2ccc(Cl)cc2)[nH]c(C(F)(F)F)c1Br`, the compound was called inactive in assay [1], in assay [2], in assay [3], in assay [5], in [7] and in assay [13]. In addition, the compound was classed as inactive in assay [8], in assay [9], in assay [10], in assay [14] and in [17]. Moreover, the AC50 in [4] was 0.605 µM (active).
Turning to `CCC(C)(C)c1ccc(O)cc1`, the outcome in assay [1], in assay [2], in assay [3], in assay [4], in [6] and in [7] was inactive. In addition, the result in assay [8], in assay [9], in assay [14], in [12] and in [18] was inactive. For the same compound, the AC50 in [5] was 2.25 µM (active).

The AC50 is the concentration giving half of the maximal activity seen.
